Source: PubChem BioAssay AID1159580 (chemical genetic matrix, 2015)
“And” between values parts separate entries of the source, which are not always exact repeats. Equal values may be shown once. Out of some 5,500 compounds screened, about 2,000 (36%) were called active. Inconclusive results (about 18%) are left out. Cut-off read from the data, not from the text of the source: active = normalized growth mostly below about 0.91 (no sharp cut-off); inconclusive = no clear call, values can overlap the other calls; inactive = mostly above about 0.92. Some of the results follow.

Experiment: chemical genetic growth profiling, strain panel (AID 1159580);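 note: tested at 20 µM; growth read once vehicle control cultures reached saturation at 30 °C; 1 = growth at the plate median or of vehicle wells; lower values mean less growth of the strain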
Details: S. cerevisiae deletion strains, growth OD
[1] = locus YJR075W, strain HOC1, hits give low values
[2] = locus YMR263W, strain SAP30, hits give low values
[3] = locus YMR307W, strain GAS1, hits give low values
[4] = locus YNL153C, strain GIM3, hits give low values

Measured: normalized growth

NC(N)=NN=Cc1c(Cl)cccc1Cl
inactive: locus YAL040C, strain CLN3, hits give low values 0.994 | locus YCL061C, strain MRC1 (second series), hits give low values 0.999 | locus YDR363W, strain ESC2, hits give low values 1.01 | locus YER002W, strain NOP16, hits give low values 1.01 | [1] 1.01 | [2] 1 | [3] 1.01 | [4] 0.999 | locus YNL175C, strain NOP13, hits give low values 1.02 | locus YNL197C, strain WHI3, hits give low values 1 | locus YNL224C, strain SQS1, hits give low values 1.01 | locus YOR083W, strain WHI5 (second series), hits give low values 1.01

NC(N)=N/N=C/c1c(Cl)cccc1Cl
inactive: locus YAL026C, strain drs2, hits give low values 0.976 | locus YAL030W, strain snc1, hits give low values 0.981 | locus YBL061C, strain skt5, hits give low values 0.986 | locus YBR009C, strain hhf1, hits give low values 0.941 | locus YBR021W, strain FUR4, hits give low values 1.01 | locus YBR023C, strain chs3, hits give low values 0.968 | locus YBR171W, strain sec66, hits give low values 0.982 | locus YBR229C, strain ROT2, hits give low values 1.02 | locus YBR231C, strain swc5, hits give low values 0.984 | locus YBR279W, strain paf1, hits give low values 0.975 | locus YCL011C, strain gbp2, hits give low values 0.963 | locus YCL016C, strain dcc1, hits give low values 0.954 | locus YCL029C, strain bik1, hits give low values 1.01 | locus YCL069W, strain vba3, hits give low values 0.973 | locus YCR088W, strain abp1, hits give low values 0.973 | locus YDL005C, strain med2, hits give low values 0.972 | locus YDL035C, strain GPR1, hits give low values 1.02 | locus YDL040C, strain nat1, hits give low values 0.982 | locus YDL074C, strain BRE1, hits give low values 1.02 | locus YDL101C, strain DUN1, hits give low values 1.01 | locus YDL134C, strain PPH21, hits give low values 1.02 | locus YDL185W, strain tfp1, hits give low values 1.02 | locus YDL192W, strain arf1, hits give low values 1.03 | locus YDR001C, strain nth1, hits give low values 0.972 | locus YDR069C, strain doa4, hits give low values 0.968 | locus YDR101C, strain arx1, hits give low values 1.01 | locus YDR137W, strain rgp1, hits give low values 0.922 | locus YDR159W, strain sac3, hits give low values 0.919 | locus YDR162C, strain NBP2, hits give low values 1.02 | locus YDR195W, strain ref2 0.97 | locus YDR297W, strain sur2, hits give low values 0.978 | locus YDR318W, strain mcm21, hits give low values 1.01 | locus YDR334W, strain swr1, hits give low values 0.977 | locus YDR335W, strain msn5, hits give low values 0.976 | locus YDR388W, hits give low values 1.01 | locus YDR392W, strain spt3, hits give low values 0.916 | locus YDR502C, strain sam2, hits give low values 1.03 | locus YEL003W, strain gim4, hits give low values 0.963 | locus YEL037C, strain rad23, hits give low values 0.984 | locus YEL061C, strain CIN8 (second series), hits give low values 0.972 | locus YEL061C, strain CIN8, hits give low values 1.01 | locus YER015W, strain faa2, hits give low values 0.992 | locus YER016W, strain bim1, hits give low values 0.938 | locus YER110C, hits give low values 1.02 | locus YER111C, strain swi4, hits give low values 0.963 | locus YER155C, strain BEM2 (second series), hits give low values 0.989 | locus YER155C, strain BEM2, hits give low values 1 | locus YER167W, strain BCK2, hits give low values 1 | locus YFR010W, strain ubp6, hits give low values 0.988 | locus YGL078C, strain dbp3, hits give low values 1.03 | locus YGL086W, strain mad1, hits give low values 1.01 | locus YGL167C, strain pmr1, hits give low values 0.981 | locus YGL173C, strain kem1, hits give low values 0.977 | locus YGL227W, strain vid30, hits give low values 0.964 | locus YGL240W, strain doc1, hits give low values 0.986 | locus YGL248W, strain PDE1, hits give low values 1.01 | locus YGL253W, strain hxk2, hits give low values 0.96 | locus YGR135W, strain pre9, hits give low values 1.03 | locus YGR252W, strain gcn5, hits give low values 1.03 | locus YHR013C, strain ard1, hits give low values 0.889 | locus YHR027C, strain rpn1, hits give low values 0.967 | locus YHR030C, strain SLT2, hits give low values 1 and 0.981 | locus YHR079C, strain IRE1 (second series), hits give low values 1 | locus YHR079C, strain IRE1, hits give low values 0.987 | locus YHR094C, strain hxt1, hits give low values 1.01 | locus YHR129C, strain ARP1, hits give low values 1.01 | locus YHR142W, strain chs7, hits give low values 0.978 | locus YHR200W, strain rpn10, hits give low values 1.03 | locus YIL066C, strain RNR3, hits give low values 1.02 | locus YIL073C, strain SPO22, hits give low values 1.04 | locus YIL125W, strain kgd1, hits give low values 1.01 | locus YIR030C, strain dcg1, hits give low values 1.01 | locus YJL092W, strain hpr5, hits give low values 0.978 | locus YJL095W, strain BCK1 (second series), hits give low values 0.982 | locus YJL095W, strain BCK1, hits give low values 1 and 0.981 | locus YJL115W, strain asf1, hits give low values 0.964 | locus YJL129C, strain trk1, hits give low values 1.03 | locus YJL134W, strain LCB3, hits give low values 1 | locus YJL154C, strain vps35, hits give low values 0.969 | locus YJL164C, strain tpk1, hits give low values 0.931 | locus YJL166W, strain qcr8, hits give low values 0.996 | locus YJL168C, strain set2, hits give low values 1.01 | locus YJL187C, strain SWE1 (second series), hits give low values 1.02 | locus YJR043C, strain POL32, hits give low values 1.02 | locus YJR066W, strain TOR1, hits give low values 0.936 | [1] 1.01 | locus YKL009W, strain mrt4, hits give low values 1.01 | locus YKL068W, hits give low values 1.01 | locus YKL085W, strain MDH1 (second series), hits give low values 1 | locus YKL085W, strain MDH1, hits give low values 1 | locus YKL160W, strain elf1, hits give low values 0.983 | locus YKL190W, strain CNB1, hits give low values 1.01 | locus YKR001C, strain vps1, hits give low values 1.05 | locus YKR026C, strain gcn3, hits give low values 0.991 | locus YKR091W, strain srl3, hits give low values 0.979 | locus YLL001W, strain dnm1, hits give low values 1.01 | locus YLL026W, hits give low values 0.977 | locus YLL041C, strain sdh2, hits give low values 0.981 | locus YLR027C, strain aat2, hits give low values 0.977 | locus YLR039C, strain RIC1, hits give low values 0.965 | locus YLR058C, strain SHM2, hits give low values 1.02 | locus YLR102C, strain apc9, hits give low values 1.01 | locus YLR113W, strain HOG1, hits give low values 1 | locus YLR221C, strain rsa3, hits give low values 0.968 | locus YLR258W, strain gsy2, hits give low values 0.973 | locus YLR262C, strain YPT6 (second series), hits give low values 0.978 | locus YLR262C, strain YPT6, hits give low values 1.02 | locus YLR268W, strain sec22, hits give low values 1 | locus YLR320W, strain mms22, hits give low values 0.949 | locus YLR330W, strain CHS5, hits give low values 1.01 | locus YLR342W, strain FKS1 (second series), hits give low values 1.02 | locus YLR342W, strain FKS1, hits give low values 0.977 | locus YLR357W, strain rsc2, hits give low values 0.972 | locus YLR370C, strain arc18, hits give low values 0.974 | locus YLR371W, strain rom2, hits give low values 1.02 | locus YLR384C, strain iki3, hits give low values 0.99 | locus YLR418C, strain cdc73, hits give low values 1.02 | locus YML016C, strain PPZ1, hits give low values 1.01 | locus YML032C, strain rad52, hits give low values 1.02 | locus YML120C, strain ndi1, hits give low values 0.977 | locus YML124C, strain tub3, hits give low values 1.01 | locus YMR058W, strain fet3, hits give low values 0.971 | locus YMR078C, strain ctf18, hits give low values 1.02 | locus YMR125W, strain sto1, hits give low values 0.931 | locus YMR129W, hits give low values 0.984 | locus YMR205C, strain PFK2, hits give low values 0.986 | locus YMR223W, strain ubp8, hits give low values 1.02 | locus YMR231W, strain pep5, hits give low values 0.987 | [2] 1.01 | [3] 0.988 | locus YNL067W, strain RPL9B, hits give low values 1.01 | locus YNL071W, strain lat1, hits give low values 0.982 | locus YNL128W, strain TEP1, hits give low values 1.02 | [4] 1.01 | locus YNL183C, strain NPR1, hits give low values 0.952 | locus YNL209W, strain ssb2, hits give low values 0.968 | locus YNL233W, strain BNI4, hits give low values 1 | locus YNL250W, strain rad50, hits give low values 1.04 | locus YNL271C, strain bni1, hits give low values 1.02 | locus YNL298W, strain CLA4, hits give low values 1.05 | locus YNL307C, strain MCK1, hits give low values 1.02 | locus YNL322C, strain KRE1 (second series), hits give low values 0.956 | locus YNL322C, strain KRE1, hits give low values 1 | locus YNR049C, strain mso1, hits give low values 0.966 | locus YNR052C, strain pop2, hits give low values 1.01 | locus YOL012C, strain htz1 0.878 | locus YOL147C, strain pex11, hits give low values 1.02 | locus YOR001W, strain rrp6, hits give low values 0.957 | locus YOR061W, strain CKA2, hits give low values 1.01 | locus YOR069W, strain VPS5, hits give low values 1.01 | locus YOR070C, strain gyp1, hits give low values 0.977 | locus YOR080W, strain dia2, hits give low values 0.98 | locus YOR083W, strain WHI5, hits give low values 0.952 | locus YOR106W, strain vam3, hits give low values 0.993 | locus YOR136W, strain idh2, hits give low values 1.02 | locus YOR144C, strain elg1, hits give low values 1.02 | locus YOR184W, strain ser1, hits give low values 1.02 | locus YOR231W, strain MKK1, hits give low values 0.987 | locus YOR265W, strain rbl2, hits give low values 0.985 | locus YOR270C, strain vph1, hits give low values 0.922 | locus YOR290C, strain snf2, hits give low values 0.918 | locus YOR316C, strain cot1, hits give low values 1.01 | locus YPL051W, strain arl3, hits give low values 0.981 | locus YPL078C, strain atp4, hits give low values 0.974 | locus YPL106C, strain sse1, hits give low values 0.921 | locus YPL240C, strain hsp82, hits give low values 0.977 | locus YPL241C, strain CIN2, hits give low values 1.02 | locus YPL256C, strain CLN2, hits give low values 0.987 | locus YPR119W, strain clb2, hits give low values 1.02 | locus YPR141C, strain kar3, hits give low values 1.02 | locus YPR163C, strain tif3, hits give low values 1.02 | locus YPR167C, strain met16, hits give low values 1.01 | strain wtn01, hits give low values 1.01
active: locus YAL021C, strain ccr4, hits give low values 0.887 | locus YNL248C, strain rpa49, hits give low values 0.884
